These results are taken from PubChem BioAssay (NCATS).

Results filed as inconclusive are left out. Active and inactive are the calls of the source. Unless noted, calls come from the whole dose curve.

Assay [1] concerns the target Peroxisome proliferator-activated receptor delta (Homo sapiens) (UniProt Q03181). Briefly: qHTS assay for small molecule agonists of peroxisome proliferator-activated receptor delta signaling (AID 588534).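 Note: 0% = DMSO basal wells and 100% = positive control agonist at 10 µM.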 The essentials:
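Titration series tested in agonist mode on beta-lactamase reporter cells; 18 hrs at 37 C after a 5 hr pre-incubation. Readout: CCF4 fluorescence, 2 hrs RT. Hill equation gives EC50 and maximal response.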
A general note: qHTS replaces the single test concentration by a dilution series.

Assay [2] deals with Voltage-gated inwardly rectifying potassium channel KCNH2 (Homo sapiens) (UniProt Q12809). As to the kind of experiment: qHTS Assay for Small Molecule Inhibitors of the Human hERG Channel Activity (AID 588834; active = well fitted curve in the direction sought with a large enough effect; an effect the other way counts as inactive or inconclusive;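 note: U2OS cells transduced with hERG by BacMam; top concentration of the series differs between compounds; % is set by controls: 0 for no effect and ±100 for the full control effect; lower thallium flux fluorescence means stronger hERG block; nearly all actives have a fitted effect of over 50% in size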). The essentials:
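Cells were infected with hERG-BacMam virus for 4 hrs at room temperature, grown overnight, then seeded at 2000/well. After dye loading and roughly 10 min compound treatment, thallium influx was triggered and fluorescence recorded.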

Assay [3] deals with Nuclear receptor ROR-gamma (Homo sapiens) (UniProt P51449). As to the kind of experiment: qHTS assay for small molecule antagonists of the retinoid-related orphan receptor gamma (ROR-gamma) signaling pathway (AID 651802; active = well fitted curve in the direction sought with a large enough effect; an effect the other way counts as inactive or inconclusive;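 note: CHO cells with doxycycline-induced ROR-gamma expression; luciferase reporter luminescence driven by ROR response element; series mostly up to about 92 µM; % is set by controls: 0 for no effect and ±100 for the full control effect; nearly all actives have a fitted effect of over 60% in size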). The essentials: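 Luciferase read-out: ONE-Glo luminescence after 30 min at room temperature, following 16hr doxycycline induction at 37C, 5% CO2 of CHO cells with TET-inducible ROR and RORE-LUC reporter; decreased luminescence = reduced reporter activity.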

Assay [4] is described as follows: qHTS assay for small molecule antagonists of peroxisome proliferator-activated receptor delta signaling (AID 588535; active = well fitted inhibition curve with a large enough effect in the signal ratio, with a control signal flat, not every such curve was filed as active; the % refers to the signal ratio;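 for max response: cells co-treated with a PPAR-delta agonist as stimulator during compound exposure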). As to conditions: HEK293T PPARd-UAS-bla, beta-lactamase FRET ratio, 18 h; 460 nm channel. The essentials: (§1)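 Beta-lactamase reporter read-out (405 nm excitation, 460/530 nm emission) after CCF4 loading for 2 hrs at RT. HEK293T PPAR-delta-UAS-bla cells, 2% charcoal/dextran FBS, compounds for 18 hrs at 37 C. Hill fit gave IC50 and efficacy.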

Assay [5] has as its target Peroxisome proliferator-activated receptor delta (Homo sapiens) (UniProt Q03181). Described as above. The procedure, abridged: as §1
The target of assay [6] is Peroxisome proliferator-activated receptor gamma (Homo sapiens) (UniProt P37231). As to the kind of experiment: qHTS assay for small molecule agonists of peroxisome proliferator-activated receptor gamma signaling (AID 588536; active = well fitted curve in the direction sought with a large enough effect in the signal ratio, with a control signal flat, not every such curve was filed as active; the % refers to the signal ratio;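 note: 0% = DMSO basal wells and 100% = rosiglitazone at 2 µM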). The essentials: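 This is an agonist-mode beta-lactamase reporter assay in HEK293 PPAR-gamma-UAS-bla cells with 1% charcoal/dextran FBS. Compound titrations ran 16 h at 37 C before CCF4 detection. EC50 and efficacy are Hill fits scaled to 2 uM rosiglitazone (100%) and DMSO basal.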

Assay [7] shares this target. Briefly: qHTS assay for small molecule antagonists of peroxisome proliferator-activated receptor gamma signaling (AID 588537; active = well fitted inhibition curve with a large enough effect in the signal ratio, with a control signal flat, not every such curve was filed as active; the % refers to the signal ratio;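 note: reporter cells co-stimulated with 50 nM rosiglitazone agonist during compound treatment; % of control where 0% means no effect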). The procedure, abridged: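 Read-out: CCF4 fluorescence (ex 405, em 460/530 nm) after 2 h at RT. Cells were HEK293 carrying a UAS-bla reporter and treated 16 h at 37 C with compound plus rosiglitazone (50 nM final). Normalized to rosiglitazone and DMSO.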

For assay [8], the target named is Vitamin D3 receptor (Homo sapiens) (UniProt P11473). Briefly: qHTS assay for small molecule antagonists of vitamin D receptor signaling (AID 588541).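 Note: receptor activated by calcitriol during compound treatment; series mostly up to about 77 µM; % is set by controls: 0 for no effect and ±100 for the full control effect.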 The procedure, abridged:
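VDR-UAS-bla HEK293T cells in 2% charcoal-stripped FBS were stimulated with 1-alpha,25-dihydroxyvitamin D3 (3 nM final) plus compound for 16 h at 37 C. The beta-lactamase CCF4 readout was normalized to 50 nM agonist and DMSO, and Hill fits gave IC50.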

For assay [9] the target is unchanged. As to the kind of experiment: qHTS assay for small molecule agonists of vitamin D receptor signaling (AID 588543).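 Note: 0% = DMSO basal and 100% = reference agonist control.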 The procedure, abridged: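 qHTS in agonist mode: compound titrations stimulate a VDR-driven β-lactamase reporter in HEK293T cells over 16 h at 37 °C. Response normalized to 50 nM 1α,25-dihydroxyvitamin D3 = 100%, DMSO = 0%; Hill fitting gives EC50 and maximal response.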

The nature of assay [10]: qHTS assay for small molecule agonists of retinoid X receptor alpha signaling (AID 588544).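 For activation: 0% = DMSO basal wells and 100% = reference agonist.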 The settings on record: HEK293T RXRa-UAS-bla, beta-lactamase reporter, 18 h; 530 nm emission.
Assay [11] has as its target Retinoic acid receptor RXR-alpha (Homo sapiens) (UniProt P19793). The assay is described as above.
Assay [12] has as its target Thyroid hormone receptor beta (Homo sapiens) (UniProt P10828). As to the kind of experiment: qHTS assay for small molecule agonists of thyroid hormone receptor beta signaling (AID 588545).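 Note: 0% = DMSO only and 100% = 10 nM T3.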 The essentials:
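Stimulation of a TR-driven beta-lactamase reporter was quantified in GripTite HEK 293 cells. Compound series ran for 18 hrs; curves were normalized to T3 and DMSO controls and fitted to yield EC50.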

The nature of assay [13]: qHTS assay for small molecule antagonists of retinoid X receptor alpha signaling (AID 588546; active = well fitted inhibition curve with a large enough effect in the signal ratio, with a control signal flat, not every such curve was filed as active; the % refers to the signal ratio;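 note: cells stimulated with 9-cis-retinoic acid as agonist; % is set by controls: 0 for no effect and ±100 for the full control effect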). As to conditions: HEK293T RXRa-UAS-bla, beta-lactamase ratio, antagonist mode; measured here: W530 green channel, cytotoxicity proxy. The procedure, abridged:
(§2)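 Beta-lactamase reporter inhibition, read as CCF4 fluorescence ratio (ex 405, em 460/530 nm) after 2 h at RT. HEK293T UAS-bla cells, 2500/well, were stimulated with 9-cis-RA at 500 or 100 nM final alongside test compound for 18 h at 37 C.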

For assay [14], the target named is Retinoic acid receptor RXR-alpha (Homo sapiens) (UniProt P19793). Described as above. The settings on record: HEK293T RXRa-UAS-bla, beta-lactamase ratio, antagonist mode. The essentials:
as §2

For assay [15], the target named is Thyroid hormone receptor beta (Homo sapiens) (UniProt P10828). As to the kind of experiment: qHTS assay for small molecule antagonists of thyroid hormone receptor beta signaling (AID 588547; active = well fitted inhibition curve with a large enough effect in the signal ratio, with a control signal flat, not every such curve was filed as active; the % refers to the signal ratio;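 note: cells stimulated with 0.4 nM T3 agonist during compound exposure; series mostly up to about 77 µM; % is set by controls: 0 for no effect and ±100 for the full control effect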). As to conditions: TR-UAS-bla HEK293, beta-lactamase ratio, antagonist mode, 18 h. The essentials: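 TR-UAS-bla GripTite HEK293 cells in 2% charcoal/dextran FBS medium; compounds 0.59 nM to 92 uM with T3 at 0.4nM final, 18 h at 37 C. Beta-lactamase read by CCF4 fluorescence (460/530 nm); Hill fits gave IC50 and efficacy.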

The nature of assay [16]: qHTS assay for small molecule agonists of the antioxidant response element (ARE) signaling pathway (AID 651741; active = well fitted activation curve with a large enough effect in the signal ratio; the % refers to the signal ratio; note: % of control where 0% means no effect). The procedure, abridged:
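HepG2 ARE-bla reporter cells, 2,000/well; 5 h settle at 37 C/5% CO2; compound pin transfer (23 nL, DMSO); 16 h at 37 C; LiveBLAzer B/G FRET substrate, 2 h RT; fluorescence intensity read.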

Assay [17] can be described thus: qHTS assay for small molecule activators of the p53 signaling pathway (AID 651743; active = well fitted activation curve with a large enough effect in the signal ratio, not every such curve was filed as active; the % refers to the signal ratio; note: series mostly up to about 92 µM; % of control where 0% means no effect). As to conditions: HCT-116 p53RE-bla, beta-lactamase FRET ratio, 16 h; activation: stronger effect = higher value. The procedure, abridged: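 Reporter: beta-lactamase driven by p53 response elements, stably integrated in HCT-116 cells. Cells seeded at 4,000/well, 5 h preincubation, compound (DMSO) 16 h at 37 C; B/G FRET substrate 2 h RT; fluorescence intensity read.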

A short description of assay [18]: qHTS assay for small molecule activators of the nuclear factor-kappa B (NF-kB) signaling pathway (AID 651749; active = well fitted activation curve with a large enough effect in the signal ratio; the % refers to the signal ratio; note: series mostly up to about 77 µM; % of control where 0% means no effect). The settings on record: NF-kB-bla ME-180 cells, beta-lactamase FRET ratio, 16 h; activation: stronger effect = higher value. The procedure, abridged: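 NF-kB-bla ME-180 cells, 2,000/well; 23 nL compound or DMSO pinned; 16 hr, 37C/5% CO2; beta-lactamase FRET read-out.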

The nature of assay [19]: qHTS assay for environmental chemicals that activate the Aryl hydrocarbon Receptor (AhR) signaling pathway (AID 651777; active = well fitted curve in the direction sought with a large enough effect; an effect the other way counts as inactive or inconclusive; note: % of control where 0% means no effect; nearly all actives have a fitted effect of over 15% in size). The settings on record: 1A2-DRE human hepatoma cells, luciferase, 24 h; activation: stronger effect = higher value. The essentials:
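1A2-DRE human hepatoma reporter line; 1,200 cells/well; cmpd or DMSO 24 h, 37 C/5% CO2; One-Glo 30 min RT; luciferase lum.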

In assay [20] the target is Peroxisome proliferator-activated receptor alpha (Homo sapiens) (UniProt Q07869). Briefly: qHTS assay for small molecule agonists of the peroxisome proliferator-activated receptor alpha (PPARalpha) signaling pathway (AID 651778; active = well fitted curve in the direction sought with a large enough effect; an effect the other way counts as inactive or inconclusive; note: % of control where 0% means no effect). As to conditions: PathHunter PPARalpha complementation, chemiluminescence, 6 h; max response: stronger effect = higher value. The essentials: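 Enzyme-fragment complementation assay in which ligand-bound PPARalpha translocates and forms an active enzyme that generates chemiluminescence. Cells were plated overnight, exposed to compound for 6 hr at 37 C, and then given detection reagent for 60 min at room temperature.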

Assay [21] is described as follows: qHTS assay for small molecule agonists of the antioxidant response element (ARE) signaling pathway measured by Nrf2-dependant transcriptional activity (AID 720636; active = well fitted curve in the direction sought with a large enough effect in the repeat runs; an effect the other way counts as inactive or inconclusive;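 note: HepG2 cells with an ARE-driven luciferase reporter; % of control where 0% means no effect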). The essentials:
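Cells: ARE-luc HepG2 with Nrf2-responsive luciferase. Medium contained 1% dialyzed FBS. Compound exposure lasted 16 hr at 37 C and 5% CO2, followed by ONE-Glo luciferase detection.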

Assay [22] can be described thus: qHTS assay for small molecule agonists of the antioxidant response element (ARE) signaling pathway measured by Nrf2-dependant transcriptional activity - cell viability counter screen (AID 720653; active = well fitted curve in the direction sought with a large enough effect in the repeat runs; an effect the other way counts as inactive or inconclusive; note: % is set by controls: 0 for no effect and ±100 for the full control effect). As to conditions: ARE-bla HepG2 viability, CellTiter-Glo ATP luminescence, 16 h; max response: stronger effect = lower value. The procedure, abridged: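 ARE-bla HepG2 cells treated with compounds for 16 h at 37C; this counter screen measures viability as intracellular ATP by CellTiter-Glo luminescence after 30 min at room temperature.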

A short description of assay [23]: qHTS assay for cell viability of HEK293 cells (AID 743288; active = well fitted curve in the direction sought with a large enough effect; an effect the other way counts as inactive or inconclusive; note: % is set by controls: 0 for no effect and ±100 for the full control effect; nearly all actives have a fitted effect of over 50% in size). As to conditions: ATP luminescence (CellTiter-Glo), 18 h; max response: stronger effect = lower value. The procedure, abridged: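 Quantitative high-throughput screen: compounds were pinned onto parental HEK293 cells (2,000 per well) after a minimum 5 h settling at 37 C, incubated 18 h at 37 C, and intracellular ATP measured by luciferase luminescence.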

Assay [24] in a line: qHTS assay for cell viability of the p53RE-bla HCT-116 cell line (AID 743292; active = well fitted curve in the direction sought with a large enough effect; an effect the other way counts as inactive or inconclusive; note: % is set by controls: 0 for no effect and ±100 for the full control effect; nearly all actives have a fitted effect of over 55% in size). The procedure, abridged: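 HCT-116 p53RE-bla cells seeded 4,000/well; 5 h at 37 C; compound (DMSO) added; 16 h at 37 C; CellTiter-Glo added, 30 min RT; luminescence read.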
The target in assay [25] is Nuclear receptor subfamily 1 group I member 2 (Rattus norvegicus) (UniProt Q9R1A7). Briefly: qHTS assay for small molecule activators of the rat pregnane X receptor (rPXR) signaling pathway (AID 651751; call rule not given here; note: 0% is about no effect). The settings on record: rPXR reporter cells, luciferase (One-Glo), 24 h.
Assay [26] is described as follows: qHTS assay for small molecule activators of the human pregnane X receptor (PXR) signaling pathway (AID 720659; call rule not given here; note: 0% is about no effect).

Sequence of Peroxisome proliferator-activated receptor delta (Homo sapiens) (Q03181 whole entry, looked up): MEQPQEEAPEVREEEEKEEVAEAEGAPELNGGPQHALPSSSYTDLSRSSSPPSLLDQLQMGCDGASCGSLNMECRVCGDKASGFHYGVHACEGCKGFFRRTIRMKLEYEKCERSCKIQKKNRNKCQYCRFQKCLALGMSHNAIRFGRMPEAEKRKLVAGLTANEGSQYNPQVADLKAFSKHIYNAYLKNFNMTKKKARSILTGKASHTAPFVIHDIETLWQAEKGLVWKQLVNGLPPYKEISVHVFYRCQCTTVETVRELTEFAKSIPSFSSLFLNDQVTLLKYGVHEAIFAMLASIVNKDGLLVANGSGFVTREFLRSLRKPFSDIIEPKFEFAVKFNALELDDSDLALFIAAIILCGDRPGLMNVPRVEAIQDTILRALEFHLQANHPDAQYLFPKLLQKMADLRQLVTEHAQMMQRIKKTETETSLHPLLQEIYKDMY
Sequence of Thyroid hormone receptor beta (Homo sapiens) (P10828 whole entry, looked up): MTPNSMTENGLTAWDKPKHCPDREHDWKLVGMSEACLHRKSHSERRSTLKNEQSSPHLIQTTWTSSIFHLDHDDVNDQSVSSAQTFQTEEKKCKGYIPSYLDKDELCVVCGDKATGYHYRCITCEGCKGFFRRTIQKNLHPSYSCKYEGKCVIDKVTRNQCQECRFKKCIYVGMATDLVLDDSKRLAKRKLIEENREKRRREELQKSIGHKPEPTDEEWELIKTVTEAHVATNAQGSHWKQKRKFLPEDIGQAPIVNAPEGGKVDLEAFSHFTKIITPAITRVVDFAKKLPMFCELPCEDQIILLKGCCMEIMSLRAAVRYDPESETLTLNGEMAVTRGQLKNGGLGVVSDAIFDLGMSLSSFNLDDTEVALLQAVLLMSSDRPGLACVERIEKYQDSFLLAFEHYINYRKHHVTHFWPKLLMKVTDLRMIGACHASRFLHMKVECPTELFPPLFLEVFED
Sequence of Retinoic acid receptor RXR-alpha (Homo sapiens) (P19793 whole entry, looked up): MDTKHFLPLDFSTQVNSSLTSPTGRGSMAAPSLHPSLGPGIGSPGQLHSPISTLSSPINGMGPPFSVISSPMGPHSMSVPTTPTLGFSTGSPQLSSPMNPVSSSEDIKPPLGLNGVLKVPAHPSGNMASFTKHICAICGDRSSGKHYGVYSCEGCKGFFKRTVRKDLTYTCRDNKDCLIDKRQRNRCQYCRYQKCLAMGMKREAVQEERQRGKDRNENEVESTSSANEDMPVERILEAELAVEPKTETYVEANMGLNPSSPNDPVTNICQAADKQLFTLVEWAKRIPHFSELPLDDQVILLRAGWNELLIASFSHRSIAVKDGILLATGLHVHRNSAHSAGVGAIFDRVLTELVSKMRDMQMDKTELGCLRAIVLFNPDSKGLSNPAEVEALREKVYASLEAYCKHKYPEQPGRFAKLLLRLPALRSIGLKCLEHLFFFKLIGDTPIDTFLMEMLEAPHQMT
Sequence of Vitamin D3 receptor (Homo sapiens) (P11473 whole entry, looked up): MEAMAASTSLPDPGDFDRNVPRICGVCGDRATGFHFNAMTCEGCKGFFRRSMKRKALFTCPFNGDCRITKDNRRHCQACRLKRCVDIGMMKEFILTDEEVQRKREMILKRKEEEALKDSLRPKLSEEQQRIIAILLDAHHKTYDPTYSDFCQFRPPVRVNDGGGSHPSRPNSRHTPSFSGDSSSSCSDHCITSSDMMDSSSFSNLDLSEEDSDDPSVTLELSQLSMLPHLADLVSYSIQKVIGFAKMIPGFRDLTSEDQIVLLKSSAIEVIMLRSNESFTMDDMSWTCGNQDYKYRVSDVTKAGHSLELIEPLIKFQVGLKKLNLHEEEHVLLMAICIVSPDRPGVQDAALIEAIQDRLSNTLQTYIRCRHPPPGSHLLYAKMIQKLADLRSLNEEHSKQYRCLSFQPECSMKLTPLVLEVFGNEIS
Sequence of Peroxisome proliferator-activated receptor gamma (Homo sapiens) (P37231 whole entry, looked up): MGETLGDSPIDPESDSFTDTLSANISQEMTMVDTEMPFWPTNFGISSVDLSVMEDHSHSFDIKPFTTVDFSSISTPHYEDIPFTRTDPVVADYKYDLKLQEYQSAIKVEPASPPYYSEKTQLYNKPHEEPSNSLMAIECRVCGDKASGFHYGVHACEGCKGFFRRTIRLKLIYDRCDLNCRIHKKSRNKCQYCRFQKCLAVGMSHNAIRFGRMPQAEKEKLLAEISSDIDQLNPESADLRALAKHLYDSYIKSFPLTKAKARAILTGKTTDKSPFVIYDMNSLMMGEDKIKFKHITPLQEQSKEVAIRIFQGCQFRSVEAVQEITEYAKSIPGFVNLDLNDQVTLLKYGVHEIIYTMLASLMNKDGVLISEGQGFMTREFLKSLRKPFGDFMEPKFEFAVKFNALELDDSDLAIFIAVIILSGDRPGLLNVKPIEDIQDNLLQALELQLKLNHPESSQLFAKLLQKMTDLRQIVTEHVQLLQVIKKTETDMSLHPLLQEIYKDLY
Sequence of Nuclear receptor subfamily 1 group I member 2 (Rattus norvegicus) (Q9R1A7 whole entry, looked up): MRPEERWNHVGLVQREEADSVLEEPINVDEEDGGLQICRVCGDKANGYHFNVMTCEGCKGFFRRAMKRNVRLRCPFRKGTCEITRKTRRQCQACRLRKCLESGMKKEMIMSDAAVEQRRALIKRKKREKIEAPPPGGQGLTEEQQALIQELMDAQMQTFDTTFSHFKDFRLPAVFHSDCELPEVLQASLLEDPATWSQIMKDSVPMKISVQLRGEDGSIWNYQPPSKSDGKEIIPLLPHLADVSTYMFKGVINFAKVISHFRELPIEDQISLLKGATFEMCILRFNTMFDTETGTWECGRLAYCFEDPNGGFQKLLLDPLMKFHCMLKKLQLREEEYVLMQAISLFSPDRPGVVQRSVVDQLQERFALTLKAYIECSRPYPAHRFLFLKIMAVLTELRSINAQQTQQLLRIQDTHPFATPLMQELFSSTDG
Sequence of Peroxisome proliferator-activated receptor alpha (Homo sapiens) (Q07869 whole entry, looked up, the tested form may be a part): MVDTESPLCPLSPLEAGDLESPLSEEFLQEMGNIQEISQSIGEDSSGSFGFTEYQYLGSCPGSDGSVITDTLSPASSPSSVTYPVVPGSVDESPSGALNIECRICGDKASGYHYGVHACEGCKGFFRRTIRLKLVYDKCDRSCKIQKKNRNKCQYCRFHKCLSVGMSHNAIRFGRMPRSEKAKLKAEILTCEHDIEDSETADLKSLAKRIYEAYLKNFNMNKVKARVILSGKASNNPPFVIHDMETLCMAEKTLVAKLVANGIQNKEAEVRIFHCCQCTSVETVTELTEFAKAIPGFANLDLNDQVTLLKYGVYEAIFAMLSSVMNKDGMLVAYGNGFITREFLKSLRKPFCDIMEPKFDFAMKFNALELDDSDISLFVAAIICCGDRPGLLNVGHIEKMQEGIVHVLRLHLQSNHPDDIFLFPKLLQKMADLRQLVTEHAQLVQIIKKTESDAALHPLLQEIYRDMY
Sequence of Nuclear receptor ROR-gamma (Homo sapiens) (P51449 whole entry, looked up): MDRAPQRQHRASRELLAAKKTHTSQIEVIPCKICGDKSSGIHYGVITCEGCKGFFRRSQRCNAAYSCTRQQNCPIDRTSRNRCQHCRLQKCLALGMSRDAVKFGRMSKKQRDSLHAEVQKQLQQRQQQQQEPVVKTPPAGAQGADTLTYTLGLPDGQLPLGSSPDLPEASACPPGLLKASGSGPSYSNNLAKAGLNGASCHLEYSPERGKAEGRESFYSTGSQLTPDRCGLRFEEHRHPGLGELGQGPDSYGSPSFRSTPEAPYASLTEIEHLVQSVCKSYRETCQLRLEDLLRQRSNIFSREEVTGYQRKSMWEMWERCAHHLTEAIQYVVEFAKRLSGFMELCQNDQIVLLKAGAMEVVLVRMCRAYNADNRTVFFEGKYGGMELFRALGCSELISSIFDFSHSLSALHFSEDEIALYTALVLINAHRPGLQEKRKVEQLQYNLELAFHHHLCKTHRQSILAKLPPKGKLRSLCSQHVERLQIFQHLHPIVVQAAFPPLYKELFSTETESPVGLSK
Sequence of Voltage-gated inwardly rectifying potassium channel KCNH2 (Homo sapiens) (Q12809 whole entry, looked up): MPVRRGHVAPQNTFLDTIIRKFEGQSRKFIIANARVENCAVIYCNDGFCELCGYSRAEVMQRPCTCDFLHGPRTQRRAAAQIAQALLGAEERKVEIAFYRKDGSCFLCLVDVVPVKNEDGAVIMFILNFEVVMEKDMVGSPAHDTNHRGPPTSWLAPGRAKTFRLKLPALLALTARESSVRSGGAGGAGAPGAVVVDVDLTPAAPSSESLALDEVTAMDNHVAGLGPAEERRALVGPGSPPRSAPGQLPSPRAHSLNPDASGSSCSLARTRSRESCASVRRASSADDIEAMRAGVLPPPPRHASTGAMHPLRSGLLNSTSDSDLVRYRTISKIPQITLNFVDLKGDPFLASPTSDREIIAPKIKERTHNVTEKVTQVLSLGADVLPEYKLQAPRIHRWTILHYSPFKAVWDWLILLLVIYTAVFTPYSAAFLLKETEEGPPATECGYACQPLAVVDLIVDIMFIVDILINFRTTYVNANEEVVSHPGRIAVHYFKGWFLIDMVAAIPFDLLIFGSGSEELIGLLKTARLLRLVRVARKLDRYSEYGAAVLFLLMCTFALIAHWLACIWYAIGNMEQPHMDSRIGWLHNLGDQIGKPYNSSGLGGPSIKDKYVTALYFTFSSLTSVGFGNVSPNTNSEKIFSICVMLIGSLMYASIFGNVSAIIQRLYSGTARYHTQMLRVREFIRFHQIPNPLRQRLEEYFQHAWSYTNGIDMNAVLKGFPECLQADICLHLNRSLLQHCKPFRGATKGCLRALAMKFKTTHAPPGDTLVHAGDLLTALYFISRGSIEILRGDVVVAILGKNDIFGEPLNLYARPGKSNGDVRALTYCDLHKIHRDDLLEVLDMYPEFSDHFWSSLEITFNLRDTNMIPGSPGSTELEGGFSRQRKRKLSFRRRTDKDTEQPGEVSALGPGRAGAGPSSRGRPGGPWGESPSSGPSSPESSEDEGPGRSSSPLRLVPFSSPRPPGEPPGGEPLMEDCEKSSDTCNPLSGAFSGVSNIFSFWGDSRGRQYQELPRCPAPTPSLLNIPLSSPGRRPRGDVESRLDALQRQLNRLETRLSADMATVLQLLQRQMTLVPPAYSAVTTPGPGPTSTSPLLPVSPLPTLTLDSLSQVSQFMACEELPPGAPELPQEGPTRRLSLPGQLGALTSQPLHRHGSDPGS

Consider `CN(C)CCCCCCN(C)C`, for which, in assay [1], the call was inactive. Besides, the Potency entry in assay [2] and in assay [3] was “inactive” each time.
`CC(=NC#N)N(C)Cc1ccc(Cl)nc1`: the result in assay [1], in [9] and in [26] was inactive. In addition, the max response in [4] is 24.8%; in assay [10], -1.69%; in assay [13] it was -1.52%; in assay [14] it was -19.1% (inactive); in assay [20], -1.88% (inactive); in [22], -5.31% (inactive). The max response in [23] is -11.8% (inactive); in [25] it was 2.55% (inactive). Moreover, the Potency result in [5], in assay [6], in assay [7], in [8], in [11] and in [12] was “inactive” in each case. Moreover, the Potency entry in assay [16], in assay [21] and in [24] was “inactive” in each case. The activity change % (negative = inhibition) in assay [15] is -1.79% (inactive). For the same compound, the activation is -5.43% (inactive) in assay [17], -0.278% (inactive) in [18] and 0.519% (inactive) in assay [19].
